PubChem BioAssay AID1494156 (National Center for Advancing Translational Sciences (NCATS), 2020)
Records with an inconclusive call do not appear. Values without a mark were called inactive. Activity calls are given as the source filed them. Calls follow the shape of the full dose curve.

Experiment: VSV-G qHTS counterscreen for inhibitors of MERS-S pseudo-typed particle cell entry
Conditions: VSV-G pseudotyped particle cell entry, luciferase counterscreen; series mostly up to 57.1 µM; activity, negative = inhibition: at the top concentration
In the case of `C=CC(=O)Nc1cc(Nc2nccc(-c3cn(C)c4ccccc34)n2)c(OC)cc1N(C)CCN(C)C`, the Potency is reported as 30.4 µM (active).
In the case of `CCN(CC)Cc1cc(Nc2ccnc3cc(Cl)ccc23)ccc1O`, the Potency is reported as 24.1 µM (active).
With `CC(=O)N1CCN(c2ccc(OC[C@H]3CO[C@](Cn4ccnc4)(c4ccc(Cl)cc4Cl)O3)cc2)CC1` the Potency was 7.64 µM (active).
With `C=CC1(C)CC(=O)C2(O)C(C)(O1)C(OC(C)=O)C(OC(=O)CCN(C)C)C1C(C)(C)CCC(O)C12C` (centres undefined) the “activity, negative = inhibition” value was 0%.
With `COC(=O)C[C@](O)(CCCC(C)(C)O)C(=O)O[C@@H]1C(OC)=C[C@]23CCCN2CCc2cc4c(cc2[C@H]13)OCO4` the Potency was 0.482 µM (active).
In the case of `COc1cc(NS(C)(=O)=O)ccc1Nc1c2ccccc2nc2ccccc12`, the Potency is reported as 0.764 µM (active).
With `Cc1cn([C@H]2C[C@H](N=[N+]=[N-])[C@@H](CO)O2)c(=O)[nH]c1=O` the Potency was 0.304 µM (active).
With `COc1ccc(Cc2nccc3cc(OC)c(OC)cc23)cc1OC` the Potency was 3.04 µM (active).
With `C[n+]1c2cc(N)ccc2cc2ccc(N)cc21` (tested in a mixture with another compound) the Potency was 1.71 µM (active).
In the case of `C=C(C)[C@H]1Cc2c(ccc3c2O[C@@H]2COc4cc(OC)c(OC)cc4[C@@H]2C3=O)O1`, the Potency is reported as 0.0108 µM (active).
In the case of `CCc1c2c(nc3ccc(OC(=O)N4CCC(N5CCCCC5)CC4)cc13)-c1cc3c(c(=O)n1C2)COC(=O)[C@]3(O)CC`, the Potency is reported as 10.8 µM (active).
With `Cc1nnc(C(=O)NC(C)(C)c2nc(C(=O)NCc3ccc(F)cc3)c(O)c(=O)n2C)o1` the Potency was 0.0038 µM (active).
For `CC(C)C(=O)Oc1ccc(CO)cc1[C@H](CCN(C(C)C)C(C)C)c1ccccc1`, the Potency was 21.5 µM (active).
For `CC[C@@]1(O)C(=O)OCc2c1cc1n(c2=O)Cc2c-1nc1ccccc1c2/C=N/OC(C)(C)C`, the Potency was 0.0108 µM (active).
For `C[C@H]1[C@H](OC(=O)CCC(=O)O)O[C@@H]2O[C@@]3(C)CC[C@H]4[C@H](C)CC[C@@H]1[C@@]24OO3`, the Potency was 0.681 µM (active).
In the case of `Cc1ccc(NC(=O)c2ccc(CN3CCN(C)CC3)cc2)cc1Nc1nccc(-c2cccnc2)n1`, the Potency is reported as 17.1 µM (active).
With `CCCN1C[C@H](C)[C@@H](O)[C@](C)(O)[C@@H](CC)OC(=O)[C@H](C)[C@@H](O[C@H]2C[C@@](C)(OC)[C@@H](O)[C@H](C)O2)C(C)[C@@H](O[C@@H]2O[C@H](C)C[C@H](N(C)C)[C@H]2O)[C@](C)(O)C[C@H]1C` (some centres undefined) the “activity, negative = inhibition” value was 0%.
With `N=C(N)c1ccc(OCCCCCOc2ccc(C(=N)N)cc2)cc1` the Potency was 10.8 µM (active).
In the case of `CC(C)OC(=O)OCOP(=O)(CO[C@H](C)Cn1cnc2c(N)ncnc21)OCOC(=O)OC(C)C`, the Potency is reported as 0.0192 µM (active).
For `O=c1[nH]c(=O)n([C@H]2C[C@H](O)[C@@H](CO)O2)cc1C(F)(F)F`, the Potency was 2.41 µM (active).
With `CN1CCCCC1CCN1c2ccccc2Sc2ccc(S(C)=O)cc21` (centres undefined) the Potency was 27.1 µM (active).
In the case of `O=c1ccc2ccccc2o1`, the “activity, negative = inhibition” value is reported as 0%.
In the case of `CC(C)(C)C(=O)OCOP(=O)(COCCn1cnc2c(N)ncnc21)OCOC(=O)C(C)(C)C`, the Potency is reported as 0.0429 µM (active).
For `O=C(O)c1cc(O)c2c(c1)[C@H]([C@H]1c3cc(C(=O)O)cc(O)c3C(=O)c3c(O[C@@H]4O[C@H](CO)[C@@H](O)[C@H](O)[C@H]4O)cccc31)c1cccc(O[C@@H]3O[C@H](CO)[C@@H](O)[C@H](O)[C@H]3O)c1C2=O`, the Potency was 7.44 µM (active).
In the case of `COc1cc2nccc(Oc3ccc(NC(=O)NC4CC4)c(Cl)c3)c2cc1C(N)=O`, the Potency is reported as 17.1 µM (active).
With `NCCNc1ccc(NCCN)c2c1C(=O)c1ccncc1C2=O` the Potency was 21.5 µM (active).
In the case of `COc1cccc2c1C(=O)c1c(O)c3c(c(O)c1C2=O)C[C@@](O)(C(=O)CO)CC3OC1CC(N2CCOC(OC)C2)C(O)C(C)O1` (some centres undefined), the Potency is reported as 0.152 µM (active).
In the case of `Cc1c(N)nc(C(CC(N)=O)NCC(N)C(N)=O)nc1C(=O)NC(C(=O)NC(C)C(O)C(C)C(=O)NC(C(=O)NCCc1nc(-c2nc(C(=O)NCCCN[C@@H](C)c3ccccc3)cs2)cs1)C(C)O)C(O[C@@H]1O[C@@H](CO)[C@@H](O)[C@H](O)[C@@H]1O[C@H]1O[C@H](CO)[C@@H](O)[C@H](OC(N)=O)[C@@H]1O)c1cnc[nH]1` (some centres undefined), the Potency is reported as 0.764 µM (active).
In the case of `C[C@@H]1CCO[C@H]2Cn3cc(C(=O)NCc4ccc(F)cc4F)c(=O)c(O)c3C(=O)N12`, the Potency is reported as 0.0015 µM (active).
